# Data: article PMC12280212
# How the values were obtained:
# Assay in all cases: cross-linking mass spectrometry
# [1] = target: Large ribosomal subunit protein eL31 (UniProt P62899)
# [2] = target: Large ribosomal subunit protein uL4 (UniProt P36578)
# [3] = target: Actin, cytoplasmic 1 (UniProt P60709)
# [4] = target: Histone H2B type 1-N (UniProt Q99877)
# [5] = target: Elongation factor 1-alpha 2 (UniProt Q05639)
# [6] = target: T1, LIM and SH3 domain protein 1 (UniProt Q14847)
# T1 sequence: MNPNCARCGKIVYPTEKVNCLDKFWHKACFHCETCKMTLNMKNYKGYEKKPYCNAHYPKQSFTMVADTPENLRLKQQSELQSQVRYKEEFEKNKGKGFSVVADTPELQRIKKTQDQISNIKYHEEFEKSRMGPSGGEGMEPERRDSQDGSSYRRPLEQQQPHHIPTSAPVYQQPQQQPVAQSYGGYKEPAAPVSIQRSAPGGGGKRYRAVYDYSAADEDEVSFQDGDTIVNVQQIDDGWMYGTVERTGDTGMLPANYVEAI
# [7] = target: Ubiquitin-ribosomal protein eS31 fusion protein (UniProt P62979)
# [8] = target: Vimentin (UniProt P08670)
# Peptidyl-prolyl cis-trans isomerase A, P62937, sequence (P62937 whole entry): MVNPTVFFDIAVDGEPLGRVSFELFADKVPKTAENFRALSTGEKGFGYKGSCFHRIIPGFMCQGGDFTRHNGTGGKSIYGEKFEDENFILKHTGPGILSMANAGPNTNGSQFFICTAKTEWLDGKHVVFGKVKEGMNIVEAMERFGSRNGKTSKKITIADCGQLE
substance,measurement,setting,value
"Large ribosomal subunit protein uL29, P42766",listed as a hit,[1],yes
"Large ribosomal subunit protein uL6, P32969",listed as a hit,[2],yes
"Elongation factor 2, P13639",listed as a hit,[3],yes
"Peptidyl-prolyl cis-trans isomerase A, P62937",listed as a hit,[4],yes
"Actin, cytoplasmic 1, P60709",listed as a hit,[5],yes
same,listed as a hit,[4],yes
same,listed as a hit,[6],yes
same,listed as a hit,[7],yes
"Protein S100-A6, P06703",listed as a hit,[8],yes
